Several values for one entry are separate records, joined by “and”; a condition that tells them apart may be missing. Equal entries are not always repeated. Entries with a potency or affinity are not part of this list.
Columns and labels:
[1] = test system: Staphylococcus aureus; details: Concentration 32 ug.mL-1, ASSAY_TEST Inhibition of Bacterial Growth, detection method Absorption (OD600), MEDIA CAMHB, plate type 384well, NBS, CORNING #3640, time 18 hr
[2] = test system: Escherichia coli; details: Concentration 32 ug.mL-1, ASSAY_TEST Inhibition of Bacterial Growth, detection method Absorption (OD600), MEDIA CAMHB, plate type 384well, NBS, CORNING #3640, time 18 hr

Cc1ccc(S(=O)(=O)N2CC(Cc3ccccc3)C(=O)N2S(=O)(=O)c2ccc(C)cc2)cc1 (configuration not stated)
Inhibition ([1]; 32 ug/mL): -1.12% and 2.54%
Inhibition ([2]; 32 ug/mL): -8.26% and -4.89%

CC(C)(C)OC(=O)N1C(O)C(Cc2ccccc2)CN1S(=O)(=O)c1ccc([N+](=O)[O-])cc1 (configuration not stated)
Inhibition ([1]; 32 ug/mL): 11.9% and 5.44% and 15.35%
Inhibition ([2]; 32 ug/mL): 1.32% and -2.18% and -0.91%

CCCCCCCC1CN(S(=O)(=O)c2ccc(C)cc2)N(C(=O)OC(C)(C)C)C1O (configuration not stated)
Inhibition [1]: 6.71%
Inhibition [2]: -7.16%

O=C(OCc1ccccc1)N1CC(Cc2ccccc2)C(O)O1 (configuration not stated)
Inhibition [1]: 13.58%
Inhibition [2]: -3.12%

O=C1ON(C(=O)OCc2ccccc2)CC1Cc1ccccc1 (configuration not stated)
Inhibition ([1]; 32 ug/mL): 5.51% and 8.05%
Inhibition ([2]; 32 ug/mL): -4.21% and -4.06%

CC(C)(C)OC(=O)N1C(=O)C(Cc2ccccc2)CN1S(=O)(=O)c1ccc([N+](=O)[O-])cc1 (configuration not stated)
Inhibition ([1]; 32 ug/mL): 9.07% and 7.14% and -8.81%
Inhibition ([2]; 32 ug/mL): -5.13% and -6.6% and -4.72%

O=C(OCc1ccccc1)N1OC(O)C2CCCCC21 (configuration not stated)
Inhibition [1]: 6.89%
Inhibition [2]: -5.21%

CC1CN(S(=O)(=O)c2ccc([N+](=O)[O-])cc2)N(C(=O)OC(C)(C)C)C1=O (configuration not stated)
Inhibition ([1]; 32 ug/mL): 12.53% and 22.23% and 12.31%
Inhibition ([2]; 32 ug/mL): -2.77% and -4.85% and -5.54%

CC1CN(C(=O)OCc2ccccc2)OC1O (configuration not stated)
Inhibition [1]: 2.79%
Inhibition [2]: -4.78%

Cc1ccc(S(=O)(=O)N2CC(C)C(=O)N2S(=O)(=O)c2ccc(C)cc2)cc1 (configuration not stated)
Inhibition ([1]; 32 ug/mL): 12.43% and 4.65%
Inhibition ([2]; 32 ug/mL): -5.27% and -6.97%

CCCCCCCC1CN(S(=O)(=O)c2ccc(C)cc2)N(C(=O)OC(C)(C)C)C1=O (configuration not stated)
Inhibition [1]: 0.71%
Inhibition [2]: -11.74%

CC1CN(S(=O)(=O)c2ccc([N+](=O)[O-])cc2)N(C(=O)OC(C)(C)C)C1O (configuration not stated)
Inhibition [1]: 60.53%
Inhibition [2]: -0.56%

CC1CN(C(=O)OCc2ccccc2)OC1=O (configuration not stated)
Inhibition ([1]; 32 ug/mL): 5.54% and 4.49% and 4.77%
Inhibition ([2]; 32 ug/mL): -4.89% and -2.17% and -2.01%

CC1C(O)N(C(=O)OC(C)(C)C)N(S(=O)(=O)c2ccc([N+](=O)[O-])cc2)C1C (configuration not stated)
Inhibition [1]: 14.48%
Inhibition [2]: -1.81%

CC(C)(C)OC(=O)N1C(O)C2CCCC2N1S(=O)(=O)c1ccc([N+](=O)[O-])cc1 (configuration not stated)
Inhibition [1]: -6.71%
Inhibition [2]: -4.07%

CCCCCCCC1CN(S(=O)(=O)c2ccc(C)cc2)N(S(=O)(=O)c2ccc(C)cc2)C1O (configuration not stated)
Inhibition [1]: 7.71%
Inhibition [2]: -1.55%
